Assay [1] is described as follows: binders of probe aFSTL3 on microarray, primary screen, stem cell growth factor project, biochemical, small-molecule microarray, fluorescence 635/667 (AID 1064).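 Further: measures binding of the biotinylated anti-FSTL3 antibody to printed compounds.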 The note with it: higher = more signal.
The nature of assay [2]: binders from COS7 lysate, DM2A8 probe, primary screen, torsin A project, cell lysate, small-molecule microarray, fluorescence 635/667 (AID 1065). The note with it: higher = more signal, COS7 lysate expressing mutant human TOR1A.
Assay [3] can be described thus: binders of probe aFGF2 on microarray, primary screen, stem cell growth factor project, biochemical, small-molecule microarray, fluorescence 635/667 (AID 1067).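 Further: measures binding of biotinylated aFGF2 protein to printed compounds on slides; z-score merges feature fluorescence and signal-to-noise across triplicate slides.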 The note with it: higher = more signal.
A short description of assay [4]: binders of probe aFGF10 on microarray, primary screen, stem cell growth factor project, biochemical, small-molecule microarray, fluorescence 635/667 (AID 1071).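 Further: score merges 667 nm spot intensity and signal to noise from triplicate slides.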 The note with it: higher = more signal.
The target of assay [5] is Neurogenic locus notch homolog protein 2 (Homo sapiens) (UniProt Q04721). The assay is described as follows: Notch2 binders on small-molecule microarrays, primary screen, biochemical, small-molecule microarray, 635 nm fluorescence, stem cell growth factors (AID 1073). The note with it: Notch2 binding, higher = more signal.
Neurogenic locus notch homolog protein 2 (Homo sapiens), sequence (Q04721 whole entry, looked up, canonical isoform): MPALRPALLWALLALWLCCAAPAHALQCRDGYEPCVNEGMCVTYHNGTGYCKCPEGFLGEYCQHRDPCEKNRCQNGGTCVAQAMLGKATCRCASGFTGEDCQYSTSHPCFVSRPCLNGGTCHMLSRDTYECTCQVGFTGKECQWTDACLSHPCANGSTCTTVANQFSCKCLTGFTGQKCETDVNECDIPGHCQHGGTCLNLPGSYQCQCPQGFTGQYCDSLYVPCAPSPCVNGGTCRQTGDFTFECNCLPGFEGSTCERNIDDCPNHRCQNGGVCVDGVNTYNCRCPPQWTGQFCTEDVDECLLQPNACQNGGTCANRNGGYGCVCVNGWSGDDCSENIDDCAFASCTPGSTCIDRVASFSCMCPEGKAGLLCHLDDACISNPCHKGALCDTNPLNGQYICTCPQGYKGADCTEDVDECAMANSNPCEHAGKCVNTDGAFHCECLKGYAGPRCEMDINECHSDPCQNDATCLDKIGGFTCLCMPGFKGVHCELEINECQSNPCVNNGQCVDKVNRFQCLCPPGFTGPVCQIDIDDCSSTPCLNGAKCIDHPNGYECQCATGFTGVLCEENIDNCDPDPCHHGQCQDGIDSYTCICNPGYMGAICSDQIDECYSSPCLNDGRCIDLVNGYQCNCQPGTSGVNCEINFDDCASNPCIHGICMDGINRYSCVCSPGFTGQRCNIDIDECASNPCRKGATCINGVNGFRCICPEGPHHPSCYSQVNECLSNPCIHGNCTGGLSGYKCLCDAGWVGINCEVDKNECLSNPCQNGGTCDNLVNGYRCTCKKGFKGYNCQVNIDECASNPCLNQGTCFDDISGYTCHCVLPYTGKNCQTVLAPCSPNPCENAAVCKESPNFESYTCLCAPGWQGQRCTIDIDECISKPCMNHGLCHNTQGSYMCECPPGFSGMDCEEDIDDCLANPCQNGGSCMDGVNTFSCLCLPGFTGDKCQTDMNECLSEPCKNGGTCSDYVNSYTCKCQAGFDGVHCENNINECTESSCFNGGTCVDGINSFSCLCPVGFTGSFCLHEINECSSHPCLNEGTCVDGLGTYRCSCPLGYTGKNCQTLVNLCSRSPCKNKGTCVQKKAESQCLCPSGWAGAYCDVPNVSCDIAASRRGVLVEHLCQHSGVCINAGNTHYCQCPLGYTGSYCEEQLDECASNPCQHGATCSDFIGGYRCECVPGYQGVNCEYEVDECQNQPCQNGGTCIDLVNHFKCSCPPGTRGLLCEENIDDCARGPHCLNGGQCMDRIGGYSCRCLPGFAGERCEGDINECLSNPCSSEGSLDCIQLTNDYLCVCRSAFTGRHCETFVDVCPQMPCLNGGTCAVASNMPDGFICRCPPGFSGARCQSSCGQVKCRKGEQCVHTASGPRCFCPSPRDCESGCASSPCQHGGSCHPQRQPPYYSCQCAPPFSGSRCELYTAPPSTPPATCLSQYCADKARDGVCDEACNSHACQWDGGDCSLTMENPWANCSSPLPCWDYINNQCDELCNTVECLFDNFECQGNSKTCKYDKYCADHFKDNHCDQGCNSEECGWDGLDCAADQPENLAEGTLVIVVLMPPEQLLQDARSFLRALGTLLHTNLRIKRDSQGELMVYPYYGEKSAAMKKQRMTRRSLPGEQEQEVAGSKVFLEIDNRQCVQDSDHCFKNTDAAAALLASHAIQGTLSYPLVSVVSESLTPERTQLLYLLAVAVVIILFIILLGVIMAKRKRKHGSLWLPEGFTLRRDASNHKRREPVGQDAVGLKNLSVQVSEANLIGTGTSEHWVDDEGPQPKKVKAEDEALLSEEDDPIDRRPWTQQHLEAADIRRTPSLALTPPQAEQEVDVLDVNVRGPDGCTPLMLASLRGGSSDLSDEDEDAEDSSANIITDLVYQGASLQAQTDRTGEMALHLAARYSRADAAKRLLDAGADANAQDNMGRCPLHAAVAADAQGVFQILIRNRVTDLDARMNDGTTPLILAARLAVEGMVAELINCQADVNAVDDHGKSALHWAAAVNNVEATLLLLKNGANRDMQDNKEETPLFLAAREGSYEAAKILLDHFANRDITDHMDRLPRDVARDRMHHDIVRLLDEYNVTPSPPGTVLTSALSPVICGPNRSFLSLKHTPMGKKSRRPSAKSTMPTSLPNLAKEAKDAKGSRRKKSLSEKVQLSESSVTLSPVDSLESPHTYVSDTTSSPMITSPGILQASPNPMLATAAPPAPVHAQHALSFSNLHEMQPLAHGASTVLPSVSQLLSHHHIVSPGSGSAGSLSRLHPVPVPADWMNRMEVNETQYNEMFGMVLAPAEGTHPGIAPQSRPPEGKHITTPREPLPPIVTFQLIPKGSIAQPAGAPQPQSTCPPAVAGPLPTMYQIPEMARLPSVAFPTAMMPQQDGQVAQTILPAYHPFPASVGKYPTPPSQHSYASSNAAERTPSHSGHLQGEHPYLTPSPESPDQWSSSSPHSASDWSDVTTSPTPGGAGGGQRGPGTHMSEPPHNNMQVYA
Assay [6] has as its target Pro-neuregulin-1, membrane-bound isoform (Homo sapiens) (UniProt Q02297). The experiment in a line: NRG1 binders on small-molecule microarrays, primary screen, psychiatric disease protein project, biochemical, small-molecule microarray, fluorescence 635/667 (AID 1075).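 Further: score combines 667 nm spot fluorescence with signal to noise.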 The note with it: NRG1 binding, 635 nm fluorescence, higher = more signal.
For assay [7], the system named is Neuregulin-1 EGF-like domain. The assay is described as follows: binders of neuregulin-1 EGF-like domain, primary screen, biochemical, small-molecule microarray, 635 nm fluorescence (AID 1081).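 Further: binding of the protein to compounds printed on small-molecule microarray slides.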 The note with it: small-molecule microarray binding, higher = more signal.
A short description of assay [8]: FRG1 promoter luciferase signal modulators, primary screen, FRG1 inhibition for FSHD, cell-based, C2C12 myotubes, firefly/Renilla luciferase, luminescence (AID 1084). The note with it: higher = more signal, called active from +8 up or from −8 down.
Assay [9] in a line: binders of probe aFST on microarray, primary screen, stem cell growth factor project, biochemical, small-molecule microarray, fluorescence 635/667 (AID 1086).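 Further: score merges 667 nm fluorescence with signal-to-noise of each printed compound spot.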 The note with it: higher = more signal.
A short description of assay [10]: binders of probe aHhip on microarray, primary screen, stem cell growth factor project, biochemical, small-molecule microarray, fluorescence 635/667 (AID 1087).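 Further: score merges spot fluorescence at 667nm with spot signal to noise ratio.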 The note with it: higher = more signal.

Active and inactive are the calls of the source.

Pro-neuregulin-1, membrane-bound isoform (Homo sapiens), sequence (Q02297 whole entry, looked up, the tested form may be a part, canonical isoform): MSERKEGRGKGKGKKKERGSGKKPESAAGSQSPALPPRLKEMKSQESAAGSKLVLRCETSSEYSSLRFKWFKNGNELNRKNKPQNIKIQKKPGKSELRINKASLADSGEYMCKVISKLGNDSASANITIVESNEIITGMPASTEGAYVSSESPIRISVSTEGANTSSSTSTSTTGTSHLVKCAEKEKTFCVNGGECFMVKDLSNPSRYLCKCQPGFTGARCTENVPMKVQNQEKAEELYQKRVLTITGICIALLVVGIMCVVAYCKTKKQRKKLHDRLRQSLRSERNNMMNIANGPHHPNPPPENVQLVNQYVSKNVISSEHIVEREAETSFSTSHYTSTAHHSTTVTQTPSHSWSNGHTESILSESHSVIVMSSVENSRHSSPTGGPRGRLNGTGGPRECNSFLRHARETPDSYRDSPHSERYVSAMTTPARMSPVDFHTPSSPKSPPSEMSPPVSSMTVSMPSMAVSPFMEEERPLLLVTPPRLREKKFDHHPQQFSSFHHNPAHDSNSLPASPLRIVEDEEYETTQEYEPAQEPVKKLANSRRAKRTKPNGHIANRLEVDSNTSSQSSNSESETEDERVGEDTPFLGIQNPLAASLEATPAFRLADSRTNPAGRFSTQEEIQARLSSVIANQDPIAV

For `COCCOC(=O)N1C(=O)[C@@]2(c3cc(C#CC4(O)CCCCCC4)ccc31)[C@H](C(=O)N1CCCCCCC1)[C@H]1C(=O)O[C@H](c3ccccc3)[C@H](c3ccccc3)N1[C@@H]2c1ccc(O)cc1`, the composite z-score in [1] turned out to be 3.29; in assay [2] it was 0.536; in assay [3], 0.416; in assay [4] it was 0.345; in [5], 0.899; in [6], 0.768. Further, the composite z-score in [7] is 1.2; in assay [9], 2.81; in assay [10], 1.11. Also, the z-score in [8] is -0.492 (inactive).
In the case of `CC[C@H]1C2=C3C(CC[C@H]4C(OC)OC[C@](C)([C@@H]34)N(C(=O)OC(C)(C)C)C2)C(CO)C1CO` (stereo not given in full), the composite z-score in [1] came to 1.21; in [2] it was 0.896; in [3], 0.181; in [4], 0.366; in [5] it was 1.65; in assay [6], 1.32. Further, the composite z-score came out at 1.13 in [7], 1.87 in [9] and 0.0053 in assay [10]. Moreover, the z-score in assay [8] was -0.342 (inactive).
For the molecule `CO[C@H]1O[C@H](CO)[C@@H](OC(=O)Nc2ccc3c(c2)OCO3)[C@H](OC(=O)Nc2ccccc2)[C@@H]1OC(=O)Nc1ccccc1`, the composite z-score in [1] is -0.214; in [2], 0.215; in [3], 0.0654; in assay [4], 0.949; in assay [5], -0.0622; in assay [6], 1.27. Further, the composite z-score is 1.29 in [7], 0.188 in [9] and -0.0994 in [10]. Moreover, the z-score in assay [8] is -1.6 (inactive).
As for `COCCOC(=O)N1C(=O)[C@@]2(c3cc(C#CCNC(N)=O)ccc31)[C@H](C(=O)N1CCCCCCC1)[C@H]1C(=O)O[C@H](c3ccccc3)[C@H](c3ccccc3)N1[C@@H]2c1ccccc1OCCO`, the composite z-score in assay [1] was found to be 2.42; in assay [2], 0.288; in [3], 0.129; in assay [4], 0.452; in assay [5], 1.38; in assay [6], 1.03. Also, the figures for the composite z-score in [7], in [9] and in assay [10] were 1.05, 1.29 and 0.851, respectively. In addition, the z-score in assay [8] is -0.556 (inactive).
As to `[N-]=[N+]=NCc1ccccc1C[C@@]1(C(=O)O)N=C(c2ccc(OCCCO)cc2)O[C@@H]1c1ccccc1N=[N+]=[N-]`, the composite z-score in assay [1] is 0.168; in assay [2], -0.259; in assay [3], -0.0242; in assay [4] it was 0.377; in assay [5] it was 1.55; in assay [6], 1.66. Further, the composite z-score was 1.22 in assay [7], 0.521 in assay [9] and -0.0994 in assay [10]. In addition, in [8], the z-score is -1.6 (inactive).
With `CCCNC(=O)[C@@H]1c2ccccc2C(=O)N(C2CCCCC2)[C@H]1c1ccc(CO)cc1`, the composite z-score in [1] was -0.162; in [2], 0.325; in [3], -0.0374; in [4], 0.549; in assay [5], 1.41; in assay [6] it was 1.16. For the same molecule, the composite z-score was 1.29 in assay [7], 0.56 in assay [9] and 0.0785 in assay [10]. The z-score in assay [8] was -0.0971 (inactive).
`Cc1ccc(S[C@]2(C(=O)NC(C)C)CC(=O)N(Cc3cc(C(F)(F)F)cc(C(F)(F)F)c3)[C@@H]2c2ccc(CO)cc2I)cc1`: the composite z-score in [1] was 0.808; in [2] it was -0.666; in assay [3], -0.103; in assay [4], -0.345; in assay [5], -1.7; in assay [6], 1.53. The composite z-score in [7] is 0.74; in [9], -0.666; in [10], -0.0994. Besides, the z-score in assay [8] is -0.321 (inactive).
Consider `CCCCCCc1nc(-c2cc(C)c(OC)c(C)c2)cc2c1[Si](C(C)C)(C(C)C)O[C@H]2c1ccccc1`, for which the composite z-score in assay [1] is -0.315; in assay [2], -0.397; in assay [3], -0.14; in [4], -0.324; in assay [5], -0.209; in assay [6] it was -0.626. Moreover, the composite z-score in [7] is -1.04; in [9], 0.0223; in assay [10] it was 0.0505. The z-score in assay [8] was 0.119 (inactive).
Take `CO[C@@H]1COC(=O)CC=C[C@H](C)COC(=O)[C@H](Cc2ccccc2)NC(=O)CC=C[C@H]1C`: the composite z-score in assay [1] was -1.68; in assay [2], 1.69; in assay [3] it was -0.265; in [4] it was -0.416; in [5], -1.04; in assay [6] it was -0.409. Moreover, the figures for the composite z-score in assay [7], in [9] and in assay [10] were 0.517, -0.515 and -0.179, respectively. The z-score in [8] is -0.533 (inactive).
For `COc1ccc([Si](C)(C)[C@H]2[C@H](CCO)O[C@@]3(C(=O)N(Cc4ccccc4)c4ccc(N5C(=O)c6cccc7cccc5c67)cc43)[C@@H]2C)cc1`, the composite z-score in assay [1] is 0.334; in [2] it was -0.173; in assay [3], -0.144; in [4] it was 0.0626; in [5] it was -0.0844; in assay [6] it was 0.48. Besides, the composite z-score in assay [7] is 0.836; in assay [9] it was -0.268; in assay [10], 3.71. The z-score in [8] is -1.3 (inactive).
For the molecule `CC1=C([C@H](O)CCc2ccccc2)[C@H](CO)[C@@H]2C(=O)N(Cc3ccccc3)C(=O)[C@@H]2C1`, the composite z-score in assay [1] is -0.183; in assay [2], 0.0897; in assay [3] it was 0.0137; in assay [4], 0.216; in assay [5], 0.585; in [6], 0.181. The composite z-score is -0.107 in [7], 0.0747 in assay [9] and -0.174 in [10]. The z-score in assay [8] is -0.69 (inactive).
As for `CCC#CCN(Cc1ccccc1Br)[C@H](/C=C/c1ccccc1)[C@@H](O)Cc1ccccc1`, the composite z-score in assay [1] is 1.78; in assay [2], -0.387; in assay [3] it was -0.176; in assay [4], -0.61; in [5], -1.52; in [6], -0.0939. Moreover, the composite z-score in assay [7] was -0.11; in assay [9] it was -0.465; in assay [10], -0.271. The z-score in assay [8] was -0.227 (inactive).

Values taken from PubChem BioAssay.
